# Methyltransferases = Primary Screen for Target Class Profiling of Small Molecule Inhibitors of Methyltransferases | AID 1745853, 2022 | calls only at 40 µM | hit rate 3.9% among 25,000 | purified enzyme, MTase-Glo SAH luminescence; hits give low values; call rule not given here
#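 Each enzyme was assayed with SAM and its substrate. SAH formation detected by MTase-Glo luminescence; single-point 40 uM screen[…].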
# * = called active by the depositor; i = inactive; + = active, no number. Shown is part of a subset that was picked to be rich in hits. % is scaled to controls: 0 for no effect and ±100 for the full control effect.
SMILES,Methyltransferases
Cc1cc2c(cc3n2CC(C)(C(=O)NC2CCCCC2)N(Cc2ccccc2)C3=O)o1 (stereo not drawn),i
CC1=C(C(=O)OC2OC(COC3OC(CO)C(O)C(O)C3O)C(O)C(O)C2O)C(C)(C)CCC1 (stereo not drawn),i
CC(C)CCNC(=O)CCc1nnc2n(CCc3ccccc3)c(=O)c3ccccc3n12,i
OCCCNc1cc(-c2ccnc(Nc3cccc(Cl)c3)n2)ccn1,+
CC(C)Cn1c(=O)c2ccccc2n2c(SCC(=O)N3CCN(c4ccccc4F)CC3)nnc12,i
COC(=O)c1ncn2c1C(=O)N(c1ccc(C(C)C)cc1)C(C)(C(=O)NC1CCCCC1)C2 (stereo not drawn),i
CN(Cc1nccs1)c1ncnc2ccc(-c3ccc4c(c3)OCO4)cc12,+
COC(=O)c1ccc(OC)cc1O[C@@H]1O[C@H](CO[C@@H]2OC[C@@H](O)[C@H](O)[C@H]2O)[C@@H](O)[C@H](O)[C@H]1O,i
CC(N)(Cc1ccc(O)c(O)c1)C(=O)O (stereo not drawn),+
CC(C)(O)c1ccc2c(c1)ncn2-c1cccc(-c2ccccc2C#N)c1,+
CCN1C(=O)c2cc(C(=O)NCc3ccc4c(c3)OCO4)nn2CC1(C)C(=O)NC1CCCC1 (stereo not drawn),i
CN1CCN(CCCNC(=O)c2cc3n(n2)CC(C)(C(=O)NC2CCCCCC2)N(C)C3=O)CC1 (stereo not drawn),i
CC(CCc1ccccc1)NC(=O)c1cc2n(n1)CC(C)(C(=O)NC1CCCCC1)N(C)C2=O (stereo not drawn),i
O=C(NCc1ccc2c(c1)OCO2)c1ccc2c(=O)nc3c(-c4ccc(Cl)cc4)n[nH]n3c2c1,i
O=C(NCC1CC1)C1CCc2ncc(-c3ccc(F)cc3)n2C1 (stereo not drawn),i
Cc1ccc(C)c(S(=O)(=O)c2nnn3c2nc(NCCC(C)C)c2ccccc23)c1,i
COC(=O)C1=COC(OC2OC(CO)C(O)C(O)C2O)C2C(COC(=O)/C=C/c3ccc(O)c(O)c3)C(O)C(O)C12 (stereo not drawn),i
CC(C)CNC(=O)c1ccc2c(=O)n(C(C)C)c3nn(CC(=O)Nc4cccc(F)c4)c(=O)n3c2c1,i
Cc1ccc(NC(=O)c2cc3n(n2)CC(C)(C(=O)NC2CCCCCC2)N(C)C3=O)cc1Cl (stereo not drawn),i
Nc1nnc(-c2cccc(Cl)c2Cl)c(N)n1,i
CC1(C)CC[C@]2(C(=O)O[C@@H]3O[C@H](CO)[C@@H](O)[C@H](O)[C@H]3O)CC[C@]3(C)C(=CCC4[C@@]5(C)CC[C@H](O[C@@H]6O[C@H](C(=O)O)[C@H](O)[C@H](O)[C@H]6O)C(C)(C)C5CC[C@]43C)[C@@H]2C1 (stereo partly drawn),+
CC(C)OCCCn1c(=O)c2ccccc2n2c(CCC(=O)N3CCN(c4ccccc4)CC3)nnc12,i
O=C(CCc1nnc2n(Cc3ccc(F)cc3)c(=O)c3ccccc3n12)Nc1ccc(F)c(F)c1,i
Cc1ccc2nc(N)[nH]c(=O)c2c1Sc1ccncc1,+
COc1cc([C@H]2c3cc(O)c(OC)cc3C[C@@H](CO[C@@H]3O[C@H](CO)[C@@H](O)[C@H](O)[C@H]3O)[C@@H]2CO)ccc1O,i
SMILES,Methyltransferases
CC1CCN(S(=O)(=O)c2ccc3c(c2)oc(=O)n3CC(=O)N2CC(C)CC(C)C2)CC1 (stereo not drawn),i
Cc1ccc(CN2C(=O)CSc3c(c4ccccc4n3C)C2C(=O)NCCCOC(C)C)cc1 (stereo not drawn),i
Cc1nc2c3ccccc3n3c(CCCC(=O)N4CCN(Cc5ccccc5)CC4)nnc3n2n1,i
CC1(C(=O)NC2CCCCCCC2)Cn2c(ccc2-c2ccccc2)C(=O)N1Cc1ccccc1F (stereo not drawn),i
CC(C)OCCCNC(=O)c1ccc2c(=O)[nH]c3c(C(=O)NC4CCCC4)sc(=S)n3c2c1,i
CSc1ccc(CCNC(=O)c2cc3n(n2)CCCN(Cc2ccc(F)cc2)C3=O)cc1,i
CC(C)OCCCn1c(=O)c2ccccc2n2c(CCC(=O)Nc3ccccc3)nnc12,i
CC1CC(O)C2(C)C(C(=O)O)=CCCC2C1(C)CCc1ccoc1 (stereo not drawn),+
COC(=O)c1cc2n(n1)CC(C)(C(=O)NC1CCCC1)N(c1ccc(F)cc1C)C2=O (stereo not drawn),i
OC[C@H]1O[C@@H](Oc2ccccc2)[C@H](O)[C@@H](O)[C@@H]1O,i
COCCN1C(=O)c2c(-n3cccc3)c3cc(C)ccc3n2CC1(C)C(=O)NC1CCCCC1 (stereo not drawn),i
CCOC(=O)c1cc2n(n1)CC(C)(C(=O)NCc1ccc(C)cc1)N(c1cccc(F)c1)C2=O (stereo not drawn),i
COc1ccccc1N1CCN(S(=O)(=O)c2cccc3c2C(=O)c2ccccc2C3=O)CC1,i
COC(=O)Nc1nc2ccc(C(=O)c3cccs3)cc2[nH]1,i
CC(C)CCn1c(=O)c2ccc(C(=O)NC(C)C)cc2n2c(=O)n(CC(=O)c3ccccc3)nc12,i
O=C(O)COCCN1CCN([C@H](c2ccccc2)c2ccc(Cl)cc2)CC1,i
